High-throughput results: PubChem BioAssay, National Center for Advancing Translational Sciences (NCATS)
G9a inh: blocks human histone lysine methyltransferase G9a; Q96KQ7; G9a H3K9 monomethylation, AlphaScreen, 2 h; Potency, µM (titrated, usually from 102 µM), for inactives: at the top dose activity, negative = inhibition, most hits filed as inhibitors; 350,000 compounds, 8.8% hits; also: % is scaled to controls: 0 for no effect and ±100 for the full control effect; nearly all actives have a fitted effect of over 75% in size
Target sequence (Q96KQ7 913-1193 limits assumed): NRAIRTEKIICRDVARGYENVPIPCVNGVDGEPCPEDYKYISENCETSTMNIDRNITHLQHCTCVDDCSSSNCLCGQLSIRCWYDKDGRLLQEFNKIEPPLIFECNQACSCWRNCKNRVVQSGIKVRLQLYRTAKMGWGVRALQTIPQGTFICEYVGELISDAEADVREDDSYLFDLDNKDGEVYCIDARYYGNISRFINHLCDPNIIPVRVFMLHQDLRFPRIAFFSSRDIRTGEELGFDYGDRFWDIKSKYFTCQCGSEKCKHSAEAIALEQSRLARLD
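Methyltransferase reactions run at room temperature for 2 h (20 nM enzyme, 500 nM biotin-H3K9 peptide, 20 uM SAM) after a 15 min compound preincubation; product detected by AlphaScreen beads and anti-H3K9me1 antibody.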
JMJD2A Tudor: blocks the human JMJD2A Tudor domain; Potency, µM (titrated, usually from 114 µM), for inactives: at the highest dose activity change, negative = inhibition, actives largely listed as inhibitors; O75164; 390,000 compounds, 4.4% hits; AlphaScreen JMJD2A-Tudor / H3K4me3 peptide binding; also: % is scaled to controls: 0 for no effect and ±100 for the full control effect; nearly all actives have a fitted effect of over 50% in size
BAZ2B block: blocks human BAZ2B; Q9UIF8; AlphaScreen BAZ2B-H3K14Ac peptide displacement; Potency, µM (doses to about 114 µM), without a hit: at the top dose activity change, negative = inhibition, usual class: inhibitors; 360,000 compounds, 4.4% hits; AID 504333; also: % is scaled to controls: 0 for no effect and ±100 for the full control effect; nearly all actives have a fitted effect of over 60% in size
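AlphaScreen displacement of biotin-H3(5-23)K14Ac peptide (50 nM final) from BAZ2B (50 nM final) in PBS pH 7.4, 0.01% Tween-20; complex preformed 30 min RT, then compounds (top 110 uM) 30 min RT, beads 20 min dark.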
ALOX12 inh: blocks human arachidonate 12S-lipoxygenase; 580,000 compounds, 1.1% hits; purified 12hLO, xylenol orange hydroperoxide absorbance; Potency, µM (titrated, usually from 108 µM), inactives show top-dose activity change, negative = inhibition, hits mostly inhibitors; P18054; also: % is scaled to controls: 0 for no effect and ±100 for the full control effect
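Purified human 12hLO at 150 nM in 25 mM Hepes, 0.01% Triton X-100, pH 7.0, preincubated 15 min at room temperature with compound. Reaction started with 40 uM arachidonic acid, 30 min at room temperature. Hydroperoxide measured by Fe-xylenol orange, 573/405 nm absorbance ratio.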
PLK1 PBD block: blocks phosphopeptide binding to human PLK1 polo-box domain; 360,000 compounds, 2.8% hits; Potency, µM, for the others: max response, negative = inhibition, actives largely listed as inhibitors; Plk1 PBD binding of FITC phosphopeptide, fluorescence polarization; AID 720504; also: series mostly up to about 57 µM; % is scaled to controls: 0 for no effect and ±100 for the full control effect; nearly all actives have a fitted effect of over 65% in size
HP1b binding inh: inhibitors of HP1-beta chromodomain binding to methylated histone tails; P83916; AlphaScreen HP1-beta / biotin-H3K9me3 peptide binding; Potency, µM (top dose mostly 114 µM), for inactives: at the highest dose activity change, negative = inhibition, usual class: inhibitors; 390,000 compounds, 0.56% hits; AID 540317; also: nearly all actives have a fitted effect of over 70% in size
Target sequence (P83916 whole entry, looked up): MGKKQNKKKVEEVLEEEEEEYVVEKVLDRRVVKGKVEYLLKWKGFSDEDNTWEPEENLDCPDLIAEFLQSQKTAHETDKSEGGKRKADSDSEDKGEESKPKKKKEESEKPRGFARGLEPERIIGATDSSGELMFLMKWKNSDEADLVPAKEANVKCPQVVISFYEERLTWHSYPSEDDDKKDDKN
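AlphaScreen: HP1-beta (50 nM) preformed 30 min with biotin-H3(1-18)K9me3 peptide (50 nM) in PBS pH 7.4, 0.01% Tween-20. Compound added for 30 min at RT, then streptavidin donor/nickel chelate acceptor beads (10 ug/mL) for 30 min.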
* marks the source's active call; other numbers are inactive results; ? = inconclusive; . = no result given; [ ] = remark or other dose. Most compounds without a hit are left out; they make up all but 9% or so of the library. Calls follow the shape of the dose curve; as a rule, active = well fitted curve in the direction sought with a large enough effect; inconclusive = small, poorly fitted or top-dose-only effect, or another doubt; inactive = no such curve, though single readings can be large; an effect the other way counts as inactive or inconclusive. Potency is read from the fitted curve at half-maximal effect.

SMILES | G9a inh | JMJD2A Tudor | BAZ2B block | ALOX12 inh | PLK1 PBD block | HP1b binding inh
Cc1ccc(S(=O)(=O)n2ccc3c(OCCOCCNCc4ccc(F)cc4)cccc32)cc1 | ? | -32% | -34% | ? | 3% | -3%
COc1cc(-c2nnc(SCC(=O)O)n2-c2ccccc2)cc(OC)c1OC | . | -17% | -1% | -3% | -4% | 31%
CCN(CC)S(=O)(=O)c1ccc(C(=O)NCCSc2c(-c3ccccc3)[nH]c3ccccc23)cc1 | 2%[59 µM] | -7% | -13% | -19% | . | 31%
Cc1ccc2nc(NC(=O)C3CC(=O)N(Cc4ccco4)C3)sc2c1 (configuration not stated) | -50% | -20% | -37% | -18% | -11% | 12%
CN(CC(=O)Nc1cccc(F)c1)C(=O)c1ccc(N2C(=O)c3ccccc3C2=O)cc1 | 5%[12.7 µM] | -6% | 0% | ? | -7% | 31%
O=C(/C=C/c1cccc([N+](=O)[O-])c1)n1cnc2ccccc21 | -16% | -17% | -2% | -4% | -30% | 4%
COc1cccc2cc(C(=O)NCCc3c(C)[nH]c4ccccc34)c(=O)oc12 | . | . | . | -1% | . | .
O=C(CCO)c1ccc(O)cc1 | ? | 20µM* | 13µM* | ? | -1% | ?
CCCCNC(=O)C(C#N)c1nc2ccccc2nc1OC(C)C (configuration not stated) | . | . | . | -3% | . | .
N#CCc1nn2c3c(cnc2c1C#N)C(=O)CCC3 | 45µM* | -22% | -27% | 4% | -11% | -13%
COc1ccccc1NC(=O)CCS(=O)(=O)c1cc2c3c(c1)CCN3C(=O)CC2 | 20µM* | ? | -2% | ? | . | 11%
O=C(CCCOc1ccccc1)Nc1ccccc1C(F)(F)F | 16%[59 µM] | 7%[57.1 µM] | 12% | -25% | -8% | 66%
CC1(C)CN=c2s/c(=C\c3ccc(Cl)cc3)c(=O)n2C1 | 71µM* | -10% | ? | ? | 4.7µM* | 13%
Cc1ccc(/C=C/C(=O)c2ccccc(=O)c2O)cc1C | 28µM* | 79µM* | 71µM* | 45µM* | 30µM* | ?
Brc1ccc(CSc2nnc(-c3ccccn3)n2Cc2ccco2)cc1 | 50µM* | -33% | ? | 5% | -14% | 26%
c1ccc(Cn2ncc3c(NCc4ccco4)ncnc32)cc1 | 45µM* | ? | 79µM* | -19% | 1% | 21%
Cc1ccc(S(=O)(=O)Cc2ccc(C(=O)N3CCN(c4cc(C)ccc4C)CC3)o2)cc1 | -30% | ? | 56µM* | -7% | ? | 0%
O=C1C(c2ccccc2)=S=C2C=Cc3ccccc3N12 | . | . | . | 22µM* | . | .
O=C(O)c1cccc2c1-c1c(cccc1[N+](=O)[O-])C2 | . | -3% | . | -30% | -2% | 26%
CC1CCCN(C(=O)c2sc3cc([N+](=O)[O-])ccc3c2Cl)C1 (configuration not stated) | 40%[0.501 µM] | ? | 50µM* | 1% | -12% | ?
COC(=O)c1cc(S(=O)(=O)N2CCN(c3ccc(F)cc3)CC2)cn1C | -5% | -22% | 2% | -17% | 4% | 14%[57 µM]
CC(C)CNC(=O)/C=C/C=C/c1ccc2c(c1)OCO2 | . | -16% | . | 7% | -6% | 24%
CC[C@@H](C)[C@@H](CO[C@@H](Cc1ccccc1)C(=O)N[C@@H](CCS(C)(=O)=O)C(=O)OC(C)C)NC[C@@H](N)CS | 22µM* | . | . | ? | . | .
Cc1ccc(NC(=O)Cn2cnc3ccc(Cl)cc3c2=O)cc1S(=O)(=O)N1CCOCC1 | . | . | . | 14% | . | .
O=[N+]([O-])c1cc(C(F)(F)F)cc([N+](=O)[O-])c1NCc1cccnc1 | 50µM* | -33% | -28% | -3% | -7% | -19%
